Consider nine molecules from PubChem BioAssay (Tox21).

A short description of assay [1]: qHTS assay to identify small molecule agonists of the peroxisome proliferator-activated receptor delta (PPARd) signaling pathway - cell viability counter screen (AID 743211). Also: nearly all actives have a fitted effect of over 55% in size. In a few lines:
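Viability was measured as CellTiter-Glo luminescence (30 min, room temperature) in the same wells as the beta-lactamase readout. GeneBLAzer PPARd UAS-bla HEK293H cells received compound after 5 h plating and were incubated 17 h at 37 C.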
A general note: Quantitative high-throughput screening tests each substance at several concentrations.

Assay [2] addresses Peroxisome proliferator-activated receptor delta (Homo sapiens) (UniProt Q03181). The assay is described as follows: qHTS assay to identify small molecule agonists of the peroxisome proliferator-activated receptor delta (PPARd) signaling pathway (AID 743212; calls by dose curve). In a few lines: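 Steps: seed PPARd-bla HEK293H cells; incubate 5 h, 37 C, 5% CO2; add compounds in DMSO; incubate, 37 C; add LiveBLAzer B/G FRET substrate; hold 2 h at room temperature; measure fluorescence.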

For assay [3], the target named is Bile acid receptor (Homo sapiens) (UniProt Q96RI1). In words: qHTS assay to identify small molecule antagonists of the farnesoid-X-receptor (FXR) signaling pathway (AID 743217; active = well fitted inhibition curve with a large enough effect in the signal ratio in the repeat runs, not every such curve was filed as active; the % refers to the signal ratio). An outline of the steps: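 Cells carrying a UAS-driven beta-lactamase reporter (GeneBLAzer FXR-UAS-bla HEK 293T) were plated and rested 5 h at 37 °C. Compounds in DMSO were added alongside chenodeoxycholic acid agonist at 50 uM final and left 16 h at 37 °C before FRET substrate readout.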
Sequence of Bile acid receptor (Homo sapiens) (Q96RI1 whole entry, looked up): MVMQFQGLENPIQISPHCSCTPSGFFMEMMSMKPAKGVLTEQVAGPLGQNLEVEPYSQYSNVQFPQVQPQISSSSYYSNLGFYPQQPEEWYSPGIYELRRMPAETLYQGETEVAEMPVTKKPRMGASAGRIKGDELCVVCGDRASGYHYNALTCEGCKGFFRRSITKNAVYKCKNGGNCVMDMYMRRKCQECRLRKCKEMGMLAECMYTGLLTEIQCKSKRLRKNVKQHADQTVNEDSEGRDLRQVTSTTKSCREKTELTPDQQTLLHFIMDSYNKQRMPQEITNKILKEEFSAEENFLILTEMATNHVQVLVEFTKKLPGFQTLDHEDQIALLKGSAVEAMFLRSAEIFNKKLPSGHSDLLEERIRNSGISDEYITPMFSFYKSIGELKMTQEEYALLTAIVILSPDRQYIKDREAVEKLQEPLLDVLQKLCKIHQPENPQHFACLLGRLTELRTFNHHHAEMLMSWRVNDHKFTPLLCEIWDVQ

A short description of assay [4]: qHTS assay to identify small molecule agonists of the farnesoid-X-receptor (FXR) signaling pathway - cell viability counter screen (AID 743218). Also: nearly all actives have a fitted effect of over 45% in size. In a few lines:
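Cells were seeded, left 5 h at 37 C and 5% CO2, then dosed with compound in DMSO for 16 h. After the beta-lactamase FRET read, CellTiter-Glo was added and luminescence measured 30 min later.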

Assay [5] is described as follows: qHTS assay to identify small molecule antagonists of the vitamin D receptor (VDR) signaling pathway - cell viability counter screen (AID 743225). Also: nearly all actives have a fitted effect of over 50% in size. In a few lines: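 Cytotoxicity counter screen read by CellTiter-Glo luminescence (30 min, room temperature) in the same wells as the VDR-bla antagonist readout. HEK 293T VDR-UAS-bla cells had 16 h at 37C with compound and 3 nM (final) 1-alpha,25-dihydroxyvitamin D3, then 2 h with FRET substrate.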

Assay [6] in a line: qHTS assay to identify small molecule agonists of the endoplasmic reticulum stress response signaling pathway - cell viability counter screen (AID 1159517; calls by dose curve;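 also: HeLa cells carrying an ER stress response element beta-lactamase reporter; series mostly up to about 61 µM; nearly all actives have a fitted effect of over 50% in size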). An outline of the steps:
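After overnight attachment, ESRE-bla HeLa cells were treated with Tox21 library compounds for 5 hr. CellTiter-Glo luminescence, read 30 min post-addition at room temperature, reported viability.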

Assay [7] can be described thus: qHTS assay to identify small molecule antagonists of the retinoid-related orphan receptor gamma (ROR-gamma) signaling pathway - cell viability counter screen (AID 1159520). Also: nearly all actives have a fitted effect of over 50% in size. Also: potency is read from the fitted curve at half-maximal effect. An outline of the steps:
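Cytotoxicity was read from cellular ATP (CellTiter-Glo luminescence) after 16 hr at 37 C with 1 uM doxycycline induction. The inducer was added 2 hr after compound transfer to Tet-on ROR gamma CHO cells.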

Assay [8] concerns the target Nuclear receptor ROR-gamma (Homo sapiens) (UniProt P51449). In words: qHTS assay to identify small molecule antagonists of the retinoid-related orphan receptor gamma (ROR-gamma) signaling pathway (AID 1159521; also: nearly all actives have a fitted effect of over 50% in size; also: potency is read from the fitted curve at half-maximal effect). An outline of the steps:
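Antagonist read-out: drop in luminescence (ONE-Glo) from an RORE-LUC reporter in CHO cells with doxycycline-inducible ROR-gamma; 2 hr compound pretreatment, 1 uM doxycycline, 16 hr incubation at 37 C.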

Assay [9] in a line: qHTS assay to identify small molecule agonists of the AP-1 signaling pathway - cell viability counter screen (AID 1159525; calls by dose curve; also: nearly all actives have a fitted effect of over 55% in size). An outline of the steps:
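Intracellular ATP by Cell Titer Glo luminescence (30 min, RT) in the same ME-180 AP-1-bla wells after the 5 h compound exposure at 37 °C. Normalised to tetra n-octyl ammonium bromide and DMSO controls.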

Assay [10] is described as follows: qHTS assay to identify small molecule antagonists of the peroxisome proliferator-activated receptor delta (PPARd) signaling pathway - cell viability counter screen (AID 743213). Also: nearly all actives have a fitted effect of over 50% in size. In a few lines: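 Viability counter-screen, qHTS format: PPARd-bla HEK293H, L165041 300 nM final, 17 h compound exposure at 37 C, CellTiter-Glo luminescence after 30 min RT.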
Assay [11] in a line: qHTS assay to identify small molecule antagonists of the farnesoid-X-receptor (FXR) signaling pathway - cell viability counter screen (AID 743221; active = well fitted cell-killing curve with a large enough effect in the repeat runs, not every such curve was filed as active; also: nearly all actives have a fitted effect of over 50% in size). In a few lines:
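Cytotoxicity counter screen run in the FXR-bla reporter wells: HEK 293T cells exposed to compound with 50 uM (final) chenodeoxycholic acid for 16 h, 37 C, then viability measured by CellTiter-Glo luminescence after 30 min, room temperature.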

Assay [12] has as its target Vitamin D3 receptor (Homo sapiens) (UniProt P11473). The assay is described as follows: qHTS assay to identify small molecule agonists of the vitamin D receptor (VDR) signaling pathway (AID 743222; calls by dose curve). In a few lines:
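Cells carrying a VDR-driven beta-lactamase reporter are seeded at 2,000 per well and rested 4 h. Compounds in DMSO are added for 16 h at 37C, and FRET substrate fluorescence is measured after 2 h at room temperature.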

For assay [13] the target is unchanged. In words: qHTS assay to identify small molecule antagonists of the vitamin D receptor (VDR) signaling pathway (AID 743223; active = well fitted inhibition curve with a large enough effect in the signal ratio in the repeat runs, not every such curve was filed as active; the % refers to the signal ratio). In a few lines:
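Antagonist mode: compound added to VDR-bla cells alongside agonist 1alpha,25-dihydroxyvitamin D3 (3 nM final), incubation 16 h at 37C. Read-out is LiveBLAzer FRET fluorescence, 2 h at room temperature.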

The nature of assay [14]: qHTS assay to identify small molecule agonists of the vitamin D receptor (VDR) signaling pathway - cell viability counter screen (AID 743224). An outline of the steps:
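Cells: VDR-bla, 2,000/well, settled 4 h. Treatment: compounds in DMSO, 16 h, 37C/5% CO2. Readout: CellTiter-Glo luminescence after 30 min RT.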

A short description of assay [15]: qHTS assay to identify small molecule agonists of the endoplasmic reticulum stress response signaling pathway (AID 1159516; active = well fitted activation curve with a large enough effect in the signal ratio in the repeat runs, not every such curve was filed as active; the % refers to the signal ratio). An outline of the steps: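 Cells are seeded at 1,500 per well and incubated overnight. Compounds in DMSO are added for 5 hr at 37 C, then beta-lactamase FRET substrate for 2 hr at room temperature, and fluorescence at 460 and 530 nm is measured.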

Assay [16] is described as follows: qHTS assay to identify small molecule agonists of the AP-1 signaling pathway (AID 1159526; calls by dose curve).
The target of assay [17] is Peroxisome proliferator-activated receptor delta (Homo sapiens) (UniProt Q03181). In words: qHTS assay to identify small molecule antagonists of the peroxisome proliferator-activated receptor delta (PPARd) signaling pathway (AID 743215; active = well fitted inhibition curve with a large enough effect in the signal ratio in the repeat runs, not every such curve was filed as active; the % refers to the signal ratio;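 also: cells stimulated with agonist L165041 at 300 nM final during compound exposure; series mostly up to about 62 µM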). An outline of the steps:
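Cells: HEK293H with a UAS-driven beta-lactamase reporter responsive to PPARd. Compounds were co-added with L165041 (300 nM, final) and incubated 17 h at 37 C before a 2 h room-temperature FRET substrate step and fluorescence reading.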

In assay [18] the target is Bile acid receptor (Homo sapiens) (UniProt Q96RI1). The assay is described as follows: qHTS assay to identify small molecule agonists of the farnesoid-X-receptor (FXR) signaling pathway (AID 743220; active = well fitted activation curve with a large enough effect in the signal ratio in the repeat runs, not every such curve was filed as active; the % refers to the signal ratio). In a few lines:
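FXR-UAS-bla HEK 293T cells carrying a UAS-driven beta-lactamase reporter were plated for 5 h at 37C/5% CO2, then exposed to DMSO-dissolved Tox21 10K compounds for 16 h at 37C. A LiveBLAzer B/G FRET substrate was loaded for 2 h at room temperature before fluorescence reading.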

Assay [19] addresses Retinoic acid receptor RXR-alpha (Homo sapiens) (UniProt P19793). In words: qHTS assay to identify small molecule agonists of the RXR signaling pathway (AID 1159527; calls by dose curve; also: nearly all actives have a fitted effect of over 35% in size). In a few lines:
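Agonist-mode beta-lactamase reporter assay: HEK 293T RXR-alpha-UAS-bla cells treated 16 hr at 37 C with compounds, 9-cis retinoic acid as positive control. LiveBLAzer FRET substrate, 405 nm excitation, 460/530 nm emission.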

Inconclusive results are not listed. Calls of active or inactive are those of the source. Unless noted, calls follow the shape of the dose curve; as a rule, active = well fitted curve in the direction sought with a large enough effect in the repeat runs; inconclusive = weak or mixed curves; inactive = no such curve, though single readings can be large; an effect the other way counts as inactive or inconclusive.

Sequence of Peroxisome proliferator-activated receptor delta (Homo sapiens) (Q03181 whole entry, looked up): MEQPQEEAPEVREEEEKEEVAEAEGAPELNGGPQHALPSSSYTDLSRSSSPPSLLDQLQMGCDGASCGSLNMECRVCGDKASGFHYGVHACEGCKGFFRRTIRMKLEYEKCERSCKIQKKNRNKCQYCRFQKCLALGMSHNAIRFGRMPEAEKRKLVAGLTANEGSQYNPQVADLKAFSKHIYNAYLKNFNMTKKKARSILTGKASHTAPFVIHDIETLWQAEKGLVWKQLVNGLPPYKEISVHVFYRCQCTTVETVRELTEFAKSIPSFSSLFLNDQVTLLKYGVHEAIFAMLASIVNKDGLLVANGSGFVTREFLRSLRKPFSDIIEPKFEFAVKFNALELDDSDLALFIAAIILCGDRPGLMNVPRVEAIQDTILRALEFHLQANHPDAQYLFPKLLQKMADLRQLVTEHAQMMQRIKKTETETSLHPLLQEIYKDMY
Sequence of Vitamin D3 receptor (Homo sapiens) (P11473 whole entry, looked up): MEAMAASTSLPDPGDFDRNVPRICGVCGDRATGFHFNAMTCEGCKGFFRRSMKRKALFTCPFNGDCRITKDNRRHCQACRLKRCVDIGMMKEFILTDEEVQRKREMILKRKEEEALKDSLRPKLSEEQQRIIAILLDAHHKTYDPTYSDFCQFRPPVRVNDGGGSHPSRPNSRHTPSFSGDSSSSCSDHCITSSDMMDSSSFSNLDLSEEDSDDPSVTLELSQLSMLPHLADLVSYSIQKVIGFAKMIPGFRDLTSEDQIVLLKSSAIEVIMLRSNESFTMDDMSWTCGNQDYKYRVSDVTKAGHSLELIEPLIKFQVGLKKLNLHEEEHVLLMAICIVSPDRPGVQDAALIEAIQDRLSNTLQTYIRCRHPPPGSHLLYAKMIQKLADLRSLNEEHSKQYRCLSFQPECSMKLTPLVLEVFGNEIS
Sequence of Retinoic acid receptor RXR-alpha (Homo sapiens) (P19793 whole entry, looked up): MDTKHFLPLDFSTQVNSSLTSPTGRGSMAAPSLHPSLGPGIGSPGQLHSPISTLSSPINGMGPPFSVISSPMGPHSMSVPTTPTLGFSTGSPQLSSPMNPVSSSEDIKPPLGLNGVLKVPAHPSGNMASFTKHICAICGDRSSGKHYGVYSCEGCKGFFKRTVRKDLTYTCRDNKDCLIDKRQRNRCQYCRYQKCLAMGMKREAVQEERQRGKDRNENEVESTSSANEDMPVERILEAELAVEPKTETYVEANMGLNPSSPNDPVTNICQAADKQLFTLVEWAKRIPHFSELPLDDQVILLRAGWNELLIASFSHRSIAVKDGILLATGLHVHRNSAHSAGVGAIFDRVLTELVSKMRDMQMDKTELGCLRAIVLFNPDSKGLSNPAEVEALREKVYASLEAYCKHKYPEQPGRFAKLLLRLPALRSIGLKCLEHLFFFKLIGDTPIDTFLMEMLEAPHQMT

With `Cc1cc(O)ccc1N`, the Potency result in [1], in assay [4], in [5] and in assay [9] was “inactive” in each case. Also, the molecule was classed as inactive in [2], in assay [3] and in [6]. Further, the Potency in assay [7] was 54.8 µM (active); in assay [8] it was 24.5 µM (active).
Take `NC(=S)N/N=C/c1cccnc1`: the Potency result in assay [1], in assay [10], in assay [4], in [11], in assay [13] and in assay [14] was “inactive” each time. Also, the Potency result in assay [5], in assay [15], in [7], in assay [8], in assay [9] and in assay [16] was “inactive” in each case. Further, the molecule was classed as inactive in [2], in assay [12] and in assay [6].
Turning to `Nc1nc(CC(=O)O)cs1`, the Potency result in [1], in assay [10], in [4], in assay [11], in assay [13] and in assay [14] was “inactive” throughout. The Potency entry in [5], in [15], in assay [7], in assay [8], in assay [9] and in assay [16] was “inactive” in each case. In addition, the outcome in assay [2], in [17], in [12] and in assay [6] was inactive.
`Cc1ncsc1CCO`: the Potency entry in [1], in assay [4], in assay [11], in assay [14], in assay [7] and in assay [8] was “inactive” in each case. The Potency entry in assay [9] and in assay [16] was “inactive” throughout. Further, the call in assay [2], in assay [17], in assay [18], in [12] and in assay [6] was inactive.
As for `COCCO`, the Potency entry in [1], in [10], in [11], in assay [13], in [14] and in assay [5] was “inactive” in each case. In addition, the Potency entry in [15], in [7], in assay [8], in assay [9], in assay [16] and in [19] was “inactive” in each case. Besides, the molecule was called inactive in assay [2], in [12] and in [6].
For `Nc1cnn([C@@H]2O[C@H](CO)[C@@H](O)[C@H]2O)c(=O)n1`, the Potency result in assay [1], in [11], in assay [13], in [14], in assay [15] and in assay [7] was “inactive” each time. In addition, the Potency entry in assay [9] and in assay [16] was “inactive” in each case. For the same molecule, the call in [2], in [17], in assay [18], in assay [12] and in assay [6] was inactive. In assay [8], the Potency was 21.7 µM (active).
Take `Cn1c(NCCN(CCO)CCCc2ccc([N+](=O)[O-])cc2)cc(=O)n(C)c1=O`: the Potency entry in assay [1], in assay [4], in assay [11], in assay [13], in assay [14] and in assay [5] was “inactive” in each case. The Potency entry in assay [15], in assay [7], in assay [8], in assay [9] and in assay [16] was “inactive” each time. The molecule was classed as inactive in [2] and in [6].
`O=[N+]([O-])c1cccc(Cl)c1Cl`: the Potency entry in [1], in assay [10], in assay [4], in assay [11], in [14] and in [5] was “inactive” throughout. In addition, the Potency result in assay [7], in assay [8], in assay [9] and in [16] was “inactive” in each case. Besides, the result in assay [2], in assay [17], in assay [3], in [18], in [12] and in assay [6] was inactive.
With `CC(C)(C)c1cc(CCC(=O)OCC(COC(=O)CCc2cc(C(C)(C)C)c(O)c(C(C)(C)C)c2)(COC(=O)CCc2cc(C(C)(C)C)c(O)c(C(C)(C)C)c2)COC(=O)CCc2cc(C(C)(C)C)c(O)c(C(C)(C)C)c2)cc(C(C)(C)C)c1O`, the Potency entry in assay [1], in assay [10], in assay [4], in [11], in assay [13] and in assay [14] was “inactive” throughout. Moreover, the Potency entry in [15], in [7], in assay [8], in assay [9] and in [16] was “inactive” throughout. Besides, the molecule was called inactive in [2], in assay [3], in [18], in assay [12] and in assay [6].
